According to ChEMBL document CHEMBL1201862, “PubChem BioAssay data set” (2004):
Screen size: about 400,000 compounds; about 2,100 (0.53%) were called active. Roughly 14% stayed inconclusive and do not appear here. How the calls were made is not given here. The sample as a whole holds a higher share of actives than the screen did.

Target: Ataxin-2 (Homo sapiens) (UniProt Q99700)
Assay: qHTS for Inhibitors of ATXN expression.
Format: functional

Chain of Ataxin-2 (Homo sapiens) (Q99700 whole entry): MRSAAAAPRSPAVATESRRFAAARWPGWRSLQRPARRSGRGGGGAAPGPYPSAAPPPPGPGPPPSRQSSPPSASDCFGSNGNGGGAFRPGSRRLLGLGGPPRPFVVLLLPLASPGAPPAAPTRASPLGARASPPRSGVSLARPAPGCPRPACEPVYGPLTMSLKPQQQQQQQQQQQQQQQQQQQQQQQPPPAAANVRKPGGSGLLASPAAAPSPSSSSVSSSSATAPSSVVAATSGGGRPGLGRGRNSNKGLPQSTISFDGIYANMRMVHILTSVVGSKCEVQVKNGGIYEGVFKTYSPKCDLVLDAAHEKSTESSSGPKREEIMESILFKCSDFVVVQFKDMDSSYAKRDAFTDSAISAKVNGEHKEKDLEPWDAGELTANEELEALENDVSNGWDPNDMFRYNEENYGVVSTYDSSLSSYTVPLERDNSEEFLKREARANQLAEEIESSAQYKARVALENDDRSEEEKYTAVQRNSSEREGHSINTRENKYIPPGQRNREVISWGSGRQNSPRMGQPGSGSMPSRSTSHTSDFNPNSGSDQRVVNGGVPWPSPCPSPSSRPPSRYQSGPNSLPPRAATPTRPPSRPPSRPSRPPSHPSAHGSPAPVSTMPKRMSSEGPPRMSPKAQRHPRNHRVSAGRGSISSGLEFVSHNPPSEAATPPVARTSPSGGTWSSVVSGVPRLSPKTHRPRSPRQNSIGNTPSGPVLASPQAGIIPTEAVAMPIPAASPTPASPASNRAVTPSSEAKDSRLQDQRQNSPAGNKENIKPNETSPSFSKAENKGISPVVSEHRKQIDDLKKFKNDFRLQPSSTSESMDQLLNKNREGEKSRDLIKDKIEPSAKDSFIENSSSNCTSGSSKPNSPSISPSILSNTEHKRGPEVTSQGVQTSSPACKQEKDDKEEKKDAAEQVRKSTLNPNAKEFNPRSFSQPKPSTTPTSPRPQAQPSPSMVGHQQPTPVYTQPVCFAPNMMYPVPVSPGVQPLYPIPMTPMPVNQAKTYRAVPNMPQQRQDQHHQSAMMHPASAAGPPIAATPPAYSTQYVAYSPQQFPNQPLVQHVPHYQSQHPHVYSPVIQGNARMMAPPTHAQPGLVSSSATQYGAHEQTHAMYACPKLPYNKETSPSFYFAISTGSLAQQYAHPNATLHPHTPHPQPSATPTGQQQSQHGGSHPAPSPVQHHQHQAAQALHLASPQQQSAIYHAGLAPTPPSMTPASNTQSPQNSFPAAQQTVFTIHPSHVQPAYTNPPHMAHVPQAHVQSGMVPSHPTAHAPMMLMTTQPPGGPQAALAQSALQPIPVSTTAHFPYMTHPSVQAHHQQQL

Q: Which Potency does the source give for `Clc1cccc(-c2nc(NCCCN3CCOCC3)c3ccccc3n2)c1` here?
A: The Potency was “inactive”.

Q: With `COc1cccc(C2=CC(c3ccccc3F)n3ncc(C(=O)Nc4ccc(F)cc4)c3N2)c1` (stereo unspecified) as the molecule, how does the Potency read?
A: Its Potency is “inactive”.

Q: How did the Potency turn out when `COc1cc(C(=O)NCCc2csc(-c3ccc(Cl)cc3)n2)cc(OC)c1OC` was run?
A: The Potency was 28.2 µM (active).

Q: `CCN(CC)c1ccc(/C=C/c2cc(-c3ccccc3)c3ccccc3n2)cc1` was tested. Which Potency did it give?
A: The Potency was “inactive”.

Q: `O=C(Nc1ccc2nc3n(c(=O)c2c1)CCCCC3)c1cc([N+](=O)[O-])ccc1F` was tested. Which Potency did it give?
A: The Potency was 39.8 µM (active).

Q: With `Cc1sc2ncn(CC(=O)NCCCC(=O)N3CCN(Cc4ccc5c(c4)OCO5)CC3)c(=O)c2c1C` as the molecule, how does the Potency read?
A: Its Potency is “inactive”.

Q: Which Potency does the source give for `Sc1nnc(-c2cc3c(s2)-c2ccccc2CC3)o1` here?
A: Its Potency is “inactive”.

Q: How did the Potency turn out when `O=C(CCl)Nc1cccc(Oc2ccccc2)c1` was run?
A: The Potency was 8.44 µM (active).

Q: With `O=c1oc2c3c4c(cc2c2c1CCC2)OCCN4CCC3` as the molecule, how does the Potency read?
A: Its Potency is “inactive”.

Q: `NC(=S)N/N=C/c1c[nH]c2ccc(OCc3ccccc3)cc12` was tested. Which Potency did it give?
A: Its Potency is 12.6 µM (active).

Q: With `O=C(NCCN1C(=O)S/C(=C\c2ccc(Cl)c([N+](=O)[O-])c2)C1=O)C1=COCCO1` as the molecule, how does the Potency read?
A: The Potency was 25.1 µM (active).

Q: For `CCN(CC)S(=O)(=O)c1cccc(-c2nnc(SCC(N)=O)n2C)c1`, which Potency is on record?
A: The Potency was “inactive”.

Q: With `Cc1ccc2nc3c(cc2c1)c(NC(=O)c1ccco1)nn3CC(C)C` as the molecule, how does the Potency read?
A: The Potency was “inactive”.

Q: Which Potency does the source give for `CCCCC(=O)Nc1nn(CC)c2nc3c(C)cccc3cc12` here?
A: Its Potency is “inactive”.

Q: For `COc1ccc(F)cc1S(=O)(=O)Nc1cccc(-c2ccc(N3CCCCCC3)nn2)c1`, which Potency is on record?
A: Its Potency is 39.8 µM (active).

Q: How did the Potency turn out when `Cc1cccc(C(=O)N2CCC(=O)N([C@H](COCc3ccc(Cl)cc3)Cc3ccccc3)CC2)c1` was run?
A: Its Potency is 39.8 µM (active).

Q: Which Potency does the source give for `CCCCN(C)CC(O)Cn1cc(/C=C/C(=O)c2ccc(C)cc2)c2ccccc21` (stereo unspecified) here?
A: Its Potency is “inactive”.

Q: With `O=C(O)CC1SC(N/N=C/C2CC=CCC2)=NC1=O` (stereo unspecified) as the molecule, how does the Potency read?
A: The Potency was “inactive”.

Q: How did the Potency turn out when `COc1cc(CC(=O)OCC(=O)N2CCCCC2C)cc(OC)c1OC` (stereo unspecified) was run?
A: Its Potency is “inactive”.

Q: With `Cc1ccc(NC(=O)/C(C#N)=C/c2cn(CC(=O)NCc3ccco3)c3ccccc23)cc1C` as the molecule, how does the Potency read?
A: The Potency was “inactive”.

Q: Which Potency does the source give for `CC1CCN(S(=O)(=O)c2ccc3nc(Nc4cccc(F)c4)ccc3c2)CC1` here?
A: Its Potency is 35.5 µM (active).

Q: For `O=C(NC1CCN(Cc2ccccc2)CC1)c1ccc(Cn2c(=S)[nH]c3ccc(N4CCOCC4)cc3c2=O)cc1`, which Potency is on record?
A: The Potency was “inactive”.

Q: `O=C(Oc1ccc(OC(=O)C2CCC2)cc1)C1CCC1` was tested. Which Potency did it give?
A: The Potency was “inactive”.

Q: How did the Potency turn out when `CCN(C(=O)c1ccco1)c1nc(-c2ccc(OC)cc2)cs1` was run?
A: Its Potency is “inactive”.

Q: Which Potency does the source give for `COc1ccccc1N1CCN(C2CCCN(C(=O)c3csc(C)n3)C2)CC1` (stereo unspecified) here?
A: The Potency was “inactive”.

Q: For `CCCCN1C(C(=O)Nc2ncccn2)=C(O)c2ccccc2S1(=O)=O`, which Potency is on record?
A: The Potency was “inactive”.

Q: For `CCOc1ccc(-c2cnc3cccnn23)cc1`, which Potency is on record?
A: Its Potency is “inactive”.

Q: Which Potency does the source give for `CC(C(=O)NCC1CCCCC1)N(C)CC(=O)Nc1ccc(N2CCOCC2)cc1` (stereo unspecified) here?
A: The Potency was “inactive”.

Q: How did the Potency turn out when `COc1cc(OC)nc(Nc2nc(C(N)Cc3ccc(Cl)cc3)cs2)n1` (stereo unspecified) was run?
A: The Potency was 35.5 µM (active).

Q: How did the Potency turn out when `COC(=O)c1ccc(CSc2nc(C(F)F)cc(C)c2C#N)o1` was run?
A: The Potency was “inactive”.

Q: Which Potency does the source give for `CCN(CCCNC(=O)c1cc(Nc2ccccc2OC)nc2ccccc12)c1cccc(C)c1` here?
A: The Potency was “inactive”.

Q: How did the Potency turn out when `CC(NC(=O)c1ccc2ccccc2n1)c1ccc(S(N)(=O)=O)cc1` (stereo unspecified) was run?
A: The Potency was “inactive”.

Q: How did the Potency turn out when `COc1ccc(C2=NN(c3ccccc3)C(c3cccs3)C2)cc1` (stereo unspecified) was run?
A: Its Potency is “inactive”.

Q: For `COC(=O)c1cc2c(=O)n3ccccc3nc2n(Cc2cccnc2)c1=N`, which Potency is on record?
A: The Potency was “inactive”.

Q: With `CCN(CC(=O)Nc1ccccc1OC)C(=O)c1ccccc1Sc1ccccc1C#N` as the molecule, how does the Potency read?
A: The Potency was “inactive”.

Q: `CC(C)(C)[S+]([O-])N1Cc2cc(C(=O)NCc3ccc4c(c3)OCO4)nc(-c3cccc(-c4cc5ccccc5o4)c3)c2[C@@H]1CCO` (stereo partly specified) was tested. Which Potency did it give?
A: Its Potency is 31.6 µM (active).

Q: Which Potency does the source give for `COc1ccc(OC)c(S(=O)(=O)Nc2ccc3c(c2)OCCO3)c1` here?
A: The Potency was “inactive”.

Q: For `Cn1c2nc(=O)n(-c3ccccc3)c(=O)c-2nc2c1CCCC2`, which Potency is on record?
A: The Potency was “inactive”.

Q: For `CNC(=O)Nc1cc(C(F)(F)F)cc(C(F)(F)F)c1`, which Potency is on record?
A: Its Potency is “inactive”.

Q: Which Potency does the source give for `O=C(COC(=O)/C=C/c1ccc(S(=O)(=O)N2CCc3ccccc32)cc1)NC1CCS(=O)(=O)C1` (stereo unspecified) here?
A: The Potency was “inactive”.

Q: `Cc1cc(N2CCN(C)CC2)nc2ccc(NC(=O)CCC3CCCC3)cc12` was tested. Which Potency did it give?
A: The Potency was “inactive”.

Q: For `CCOc1ccc(NS(=O)(=O)c2ccc(C(=O)NCC3CCCO3)cc2)cc1` (stereo unspecified), which Potency is on record?
A: The Potency was “inactive”.

Q: How did the Potency turn out when `COC(=O)N1C(=O)[C@@](c2ccccc2)(C2CCCC2)N1C(=O)OC` was run?
A: Its Potency is 17.8 µM (active).

Q: `Cc1cc(NC(C)C)n2c(nc3ccccc32)c1C#N` was tested. Which Potency did it give?
A: The Potency was “inactive”.

Q: `CC(C)c1ccc(CNc2nc(NCC3CC3)nc3ccsc23)cc1` was tested. Which Potency did it give?
A: Its Potency is 28.2 µM (active).

Q: `CCCCCCn1c(=O)[nH]c2nc3cc(N)c(C)cc3nc2c1=O` was tested. Which Potency did it give?
A: The Potency was “inactive”.

Q: How did the Potency turn out when `COc1ccc(Cn2c(C(=O)O)c(CNCc3ccc(C)o3)c3ccc(C)cc32)cc1` was run?
A: Its Potency is 17.8 µM (active).

Q: For `O=C(COC(=O)c1ccc(Cl)nc1)Nc1ncc(Cl)cc1Cl`, which Potency is on record?
A: Its Potency is “inactive”.

Q: How did the Potency turn out when `Clc1nc(N2CCOCC2)ncc1Br` was run?
A: The Potency was “inactive”.

Q: `c1cn2c(NC3CCCC3)c(-c3ccc(N4CCOCC4)cc3)nc2cn1` was tested. Which Potency did it give?
A: Its Potency is “inactive”.

Q: With `CCOC(=O)c1cc2c(=O)n3ccccc3nc2n(Cc2ccco2)/c1=N\C(=O)c1c(F)cccc1Cl` as the molecule, how does the Potency read?
A: The Potency was “inactive”.

Q: Which Potency does the source give for `CCOc1cc(/C=C2\CN(C)C/C(=C\c3ccc(O)c(OCC)c3)C2=O)ccc1O` here?
A: Its Potency is 15.8 µM (active).

Q: For `COc1ccc(/C=C2\C(=O)N(c3c(Cl)cc(Cl)cc3Cl)N=C2NC(=O)c2cccc([N+](=O)[O-])c2)cc1`, which Potency is on record?
A: The Potency was 22.4 µM (active).

Q: Which Potency does the source give for `Cc1ccccc1Nc1c(-c2ccc(N3CCOCC3)cc2)nc2cccc(C)n12` here?
A: The Potency was 22.4 µM (active).

Q: Which Potency does the source give for `COc1ccc(Nc2ccnc(Nc3ccc(OC)cc3)n2)cc1` here?
A: The Potency was “inactive”.

Q: With `O=C1c2ccccc2C(=O)c2[nH]c(O)nc21` as the molecule, how does the Potency read?
A: Its Potency is 25.1 µM (active).

Q: With `Cc1c2ccccc2nc2c(F)c(NC(C)C)c(F)c(F)c12` as the molecule, how does the Potency read?
A: Its Potency is “inactive”.

Q: For `Cn1c(=O)[nH]c(=O)c2c1nc(N1CCCCCC1)n2Cc1cccc2ccccc12`, which Potency is on record?
A: Its Potency is 44.7 µM (active).

Q: With `COc1cccc2c(=O)c3c(cnn3C)n(C)c12` as the molecule, how does the Potency read?
A: The Potency was “inactive”.

Q: `Nc1nc(-c2sc3nc4c(cc3c2N)CCCC4)nc(N2CCOCC2)n1` was tested. Which Potency did it give?
A: Its Potency is “inactive”.

Q: Which Potency does the source give for `CCOC(=O)N1CCN(C(=O)C2CCN(C(=O)c3ccccc3C)CC2)CC1` here?
A: Its Potency is 35.5 µM (active).

Q: `CCCOC(=O)c1c(NC(=O)c2nc3ncccn3n2)sc(C(N)=O)c1C` was tested. Which Potency did it give?
A: Its Potency is “inactive”.

Q: Which Potency does the source give for `CC(=O)Nc1ccc(C2CC(c3ccc(Cl)cc3)=NN2c2ccccc2)cc1` (stereo unspecified) here?
A: Its Potency is “inactive”.

Q: Which Potency does the source give for `CCOC(=O)C1=C(C)N=c2sc(=Cc3ccc(OCC(=O)O)cc3)c(=O)n2C1c1ccc(SC)cc1` (stereo unspecified) here?
A: The Potency was “inactive”.

Q: How did the Potency turn out when `CC(=O)NC1=NC(=O)/C(=C/c2cc(C)n(-c3cccc(C(=O)O)c3)c2C)S1` was run?
A: The Potency was “inactive”.

Q: With `COCCn1c(SCC(=O)NC2CC2)nc2ccccc21` as the molecule, how does the Potency read?
A: The Potency was “inactive”.
